Results taken from PubChem BioAssay (EPA / NIEHS).
Activity calls are given as the source filed them. Rule for the calls: active = hit-call score of the fitted dose curve at least 0.9, where 1 is the maximum; inactive = score below 0.9.

Columns and labels:
Conditions in all cases: mRNA level, 48 h; actives raise or lower the signal
[1] = read-out: Glutathione S-transferase M3 (GSTM3), GSTM3 (gene 2947); assay: LTEA_HepaRG_GSTM3: Life Technologies and Expression Analysis (LTEA) Assay for Glutathione S-transferase M3 (GSTM3) using HepaRG (AID 2283501)
Procedure, shortened: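 Expression of GSTM3 is determined by qRT-PCR in human liver HepaRG cells treated 48 h with an 8-point half-log range from 100 uM in 0.5% DMSO.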

[2] = read-out: Heat shock 70 kDa protein 1 (HSPA1A), gene 3303; assay: LTEA_HepaRG_HSPA1A: Life Technologies and Expression Analysis (LTEA) Assay for Heat shock 70 kDa protein 1 (HSPA1A) using HepaRG (AID 2283502)
Procedure, shortened: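 Differentiated human HepaRG cells in serum-free induction medium were exposed in duplicate for 48 h to eight concentrations (top 100 uM, half-log steps, 0.5% DMSO). HSPA1A mRNA was quantified by qRT-PCR, normalized to ACTB, GAPDH and POLR2A, and fitted bidirectionally against DMSO.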

[3] = read-out: Hypoxia-inducible factor 1-alpha (Homo sapiens) (UniProt Q16665); assay: LTEA_HepaRG_HIF1A: Life Technologies and Expression Analysis (LTEA) Assay for Hypoxia-inducible factor 1 (HIF1A) Trancription factor using HepaRG (AID 2283503);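 note: HIF1A transcript by TaqMan qRT-PCR normalized to ACTB GAPDH and POLR2A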
Procedure, shortened: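 HepaRG, 48 h exposure, 8-pt half-log series from 100 uM, 0.5% DMSO vehicle, duplicates. Readout: HIF1A transcript by qRT-PCR (Fluidigm array), housekeeping-normalised. Bidirectional curve fit vs DMSO baseline.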

[4] = read-out: 3-Hydroxy-3-Methylglutaryl-CoA Synthase 2 (HMGCS2), HMGCS2 (gene 3158); assay: LTEA_HepaRG_HMGCS2: Life Technologies and Expression Analysis (LTEA) Assay for 3-Hydroxy-3-Methylglutaryl-CoA Synthase 2 (HMGCS2) using HepaRG (AID 2283504)
Procedure, shortened: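 This steatosis marker was read as HMGCS2 mRNA change in HepaRG cells treated 48 h with up to 100 uM chemical. Normalisation used housekeeping genes; activity in either direction was fitted relative to 0.5% DMSO vehicle.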

HGF (gene 3082) = assay: LTEA_HepaRG_HGF: Life Technologies and Expression Analysis (LTEA) Assay for Hepatocyte Growth Facto (HGF) using HepaRG (AID 2283505)
Procedure, shortened: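 Using HepaRG monolayers kept in 0.5% DMSO, chemicals were tested in duplicate over eight half-log concentrations from 100 uM for 48 h. Endpoint: HGF mRNA change relative to DMSO, normalized to ACTB/GAPDH/POLR2A.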

[5] = read-out: Insulin Like Growth Factor 1 (IGF1), IGF1 (gene 3479); assay: LTEA_HepaRG_IGF1: Life Technologies and Expression Analysis (LTEA) Assay for Insulin Like Growth Factor 1 (IGF1) using HepaRG (AID 2283506)
Procedure, shortened: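 Differentiated human HepaRG cells were dosed for 48 h in serum-free induction medium with 0.5% DMSO, eight half-log concentrations up to 100 uM, in duplicate. IGF1 mRNA was quantified by qRT-PCR normalized to ACTB, GAPDH, POLR2A; bidirectional fitting versus DMSO.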

[6] = read-out: Intercellular Adhesion Molecule 1 (ICAM1), ICAM1 (gene 3383); assay: LTEA_HepaRG_ICAM1: Life Technologies and Expression Analysis (LTEA) Assay for Intercellular Adhesion Molecule 1 (ICAM1) using HepaRG (AID 2283507)
Procedure, shortened: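 Using the human liver line HepaRG, compounds are tested in duplicate over 48 h at concentrations up to 100 uM. Expression is determined by TaqMan qRT-PCR, normalized to endogenous controls, and analysed relative to 0.5% DMSO vehicle.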

[7] = read-out: Insulin-like growth factor-binding protein 1 (IGFBP1), IGFBP1 (gene 3484); assay: LTEA_HepaRG_IGFBP1: Life Technologies and Expression Analysis (LTEA) Assay for Insulin-like growth factor-binding protein 1 (IGFBP1) using HepaRG (AID 2283508)
Procedure, shortened: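 HepaRG, 48 h, 8 conc. (max 100 uM, half-log), duplicates, 0.5% DMSO. Readout: TaqMan qRT-PCR, ACTB/GAPDH/POLR2A normalisation. Fit: bidirectional vs DMSO.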

[8] = read-out: Interleukin 6 (IL6), IL6 (gene 3569); assay: LTEA_HepaRG_IL6: Life Technologies and Expression Analysis (LTEA) Assay for Interleukin 6 (IL6) using HepaRG (AID 2283509)
Procedure, shortened: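 HepaRG cells exposed in duplicate for 48 h to eight half-log concentrations, top 100 uM, in 0.5% DMSO serum-free induction medium. mRNA measured by qRT-PCR, normalized to ACTB, GAPDH and POLR2A. Bidirectional fit versus DMSO.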

[9] = read-out: Potassium channel subfamily K member 1 (KCNK1), KCNK1 (gene 3775); assay: LTEA_HepaRG_KCNK1: Life Technologies and Expression Analysis (LTEA) Assay for Potassium channel subfamily K member 1 (KCNK1) using HepaRG (AID 2283511)
Procedure, shortened: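 Differentiated HepaRG cells, 48 h exposure in serum-free induction medium with 0.5% DMSO; 8 concentrations, half-log from 100 uM, duplicate. KCNK1 mRNA by qRT-PCR, normalized to ACTB, GAPDH, POLR2A; bidirectional fit vs DMSO.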

[10] = read-out: Keratin 19 (KRT19), KRT19 (gene 3880); assay: LTEA_HepaRG_KRT19: Life Technologies and Expression Analysis (LTEA) Assay for Keratin 19 (KRT19) using HepaRG (AID 2283512)
Procedure, shortened: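 Readout is qRT-PCR of KRT19 mRNA, normalized to ACTB, GAPDH and POLR2A, from HepaRG cells treated 48 h with eight-point half-log dilutions topping at 100 uM. Activity in either direction is scored relative to 0.5% DMSO vehicle.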

[11] = read-out: Lipase C (LIPC), LIPC (gene 3990); assay: LTEA_HepaRG_LIPC: Life Technologies and Expression Analysis (LTEA) Assay for Lipase C (LIPC) using HepaRG (AID 2283514)
Procedure, shortened: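 HepaRG cells, 48 h after plating, treated in duplicate for 48 h in serum-free induction medium over 8 half-log concentrations from 100 uM, 0.5% DMSO. LIPC mRNA by TaqMan qRT-PCR normalized to ACTB/GAPDH/POLR2A; bidirectional fit versus DMSO.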

[12] = read-out: Lipoprotein lipase (LPL), LPL (gene 4023); assay: LTEA_HepaRG_LPL: Life Technologies and Expression Analysis (LTEA) Assay for Lipoprotein lipase (LPL) using HepaRG (AID 2283515)
Procedure, shortened: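 Differentiated HepaRG cells, plated 48 h, then exposed 48 h in serum-free induction medium to 8 concentrations (top 100 uM, half-log steps) in 0.5% DMSO, duplicate. LPL mRNA measured by qRT-PCR, normalized to ACTB, GAPDH and POLR2A.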

[13] = read-out: MicroRNA 122 (MIR122), gene 406906; assay: LTEA_HepaRG_MIR122: Life Technologies and Expression Analysis (LTEA) Assay for MicroRNA 122 (MIR122) using HepaRG (AID 2283516); note: the transcript read is the microRNA miR-122
Procedure, shortened: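 Differentiated human HepaRG cells were exposed 48 h in serum-free induction medium to eight half-log concentrations (top 100 uM, 0.5% DMSO). Transcript level was measured by TaqMan qRT-PCR, normalized to ACTB, GAPDH and POLR2A, and fitted bidirectionally versus DMSO.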

[14] = read-out: matrix metalloproteinase-10 (MMP10), MMP10 (gene 4319); assay: LTEA_HepaRG_MMP10: Life Technologies and Expression Analysis (LTEA) Assay for matrix metalloproteinase-10 (MMP10) using HepaRG (AID 2283517)
Procedure, shortened: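 Differentiated HepaRG cells in serum-free induction medium exposed 48 h in duplicate to 8-point half-log series up to 100 uM in 0.5% DMSO. mRNA quantified by qRT-PCR, normalised to ACTB, GAPDH, POLR2A; bidirectional fit versus DMSO.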

MYC, MYC (gene 4609) = assay: LTEA_HepaRG_MYC: Life Technologies and Expression Analysis (LTEA) Assay for MYC using HepaRG (AID 2283518)
Procedure, shortened: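 Expression changes were scored by TaqMan qRT-PCR with ACTB, GAPDH and POLR2A normalization. Cultures in serum-free induction medium received duplicate 8-point concentration series, highest 100 uM, for 48 h; DMSO (0.5%) served as baseline.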

[15] = read-out: Paternally Expressed 10 (PEG10), PEG10 (gene 23089); assay: LTEA_HepaRG_PEG10: Life Technologies and Expression Analysis (LTEA) Assay for Paternally Expressed 10 (PEG10) using HepaRG (AID 2283520)
Procedure, shortened: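 Differentiated HepaRG cells, plated 48 h then switched to serum-free induction medium, were exposed in duplicate for 48 h to eight half-log concentrations topping at 100 uM in 0.5% DMSO. PEG10 mRNA was quantified by TaqMan qRT-PCR, normalised to ACTB, GAPDH and POLR2A.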

[16] = read-out: Interleukin 6 Receptor (IL6R), IL6R (gene 3570); assay: LTEA_HepaRG_IL6R: Life Technologies and Expression Analysis (LTEA) Assay for Interleukin 6 Receptor (IL6R) using HepaRG (AID 2283510)
Procedure, shortened: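 Differentiated human HepaRG cells, plated 48 h then switched to serum-free induction medium, were dosed in duplicate for 48 h at eight half-log concentrations up to 100 uM in 0.5% DMSO. IL6R mRNA quantified by qRT-PCR, normalized to ACTB/GAPDH/POLR2A; bidirectional fit versus DMSO.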

[17] = read-out: matrix metalloproteinase-3 (MMP3), MMP3 (gene 4314); assay: LTEA_HepaRG_MMP3: Life Technologies and Expression Analysis (LTEA) Assay for matrix metalloproteinase-3 (MMP3) using HepaRG (AID 2283519)
Procedure, shortened: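 HepaRG cells (~100,000/well) in serum-free induction medium were dosed in duplicate for 48 h with an 8-point half-log series from 100 uM, 0.5% DMSO. MMP3 mRNA was quantified by Fluidigm TaqMan qRT-PCR, normalized to three housekeeping genes.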

[18] = read-out: JUN Transcription Factor, JUN (gene 3725); assay: LTEA_HepaRG_JUN: Life Technologies and Expression Analysis (LTEA) Assay for JUN Transcription Factor using HepaRG (AID 2283513)
Procedure, shortened: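 Differentiated HepaRG cells were exposed to chemicals for 48 h in serum-free induction medium, 8 concentrations from 100 uM in half-log steps, 0.5% DMSO vehicle, in duplicate. JUN mRNA was quantified by TaqMan qRT-PCR, normalized to ACTB, GAPDH, POLR2A.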

Measured: AC50

Chain of Hypoxia-inducible factor 1-alpha (Homo sapiens) (Q16665 whole entry, looked up): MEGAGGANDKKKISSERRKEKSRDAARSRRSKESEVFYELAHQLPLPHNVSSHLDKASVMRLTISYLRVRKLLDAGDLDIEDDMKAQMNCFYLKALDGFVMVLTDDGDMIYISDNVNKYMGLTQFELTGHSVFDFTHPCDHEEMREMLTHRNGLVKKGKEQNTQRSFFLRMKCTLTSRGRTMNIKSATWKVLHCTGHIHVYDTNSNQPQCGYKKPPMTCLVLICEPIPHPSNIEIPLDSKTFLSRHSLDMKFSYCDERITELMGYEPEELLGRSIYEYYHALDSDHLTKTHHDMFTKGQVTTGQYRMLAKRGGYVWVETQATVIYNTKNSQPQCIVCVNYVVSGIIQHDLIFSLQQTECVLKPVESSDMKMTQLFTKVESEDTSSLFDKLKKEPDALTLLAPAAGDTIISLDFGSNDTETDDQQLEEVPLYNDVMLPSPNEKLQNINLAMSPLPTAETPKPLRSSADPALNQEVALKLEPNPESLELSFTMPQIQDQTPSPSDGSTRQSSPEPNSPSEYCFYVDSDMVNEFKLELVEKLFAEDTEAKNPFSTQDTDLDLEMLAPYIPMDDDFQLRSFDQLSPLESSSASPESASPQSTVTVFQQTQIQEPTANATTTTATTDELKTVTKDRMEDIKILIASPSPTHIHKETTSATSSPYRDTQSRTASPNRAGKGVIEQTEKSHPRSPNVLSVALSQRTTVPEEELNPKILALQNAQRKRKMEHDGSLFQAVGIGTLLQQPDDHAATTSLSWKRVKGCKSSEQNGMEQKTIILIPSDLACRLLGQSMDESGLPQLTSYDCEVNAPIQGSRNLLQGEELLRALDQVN

Fc1ccc(Oc2ccnc3cc(Cl)cc(Cl)c23)cc1
active: [5] 50 µM | [7] 57.2 µM | [8] 77.4 µM | [10] 50 µM | [11] 78.8 µM | [15] 33.5 µM
not listed: [16] | [17] | [18]
inactive: all other assays above

CCNc1nc(Cl)nc(NCC)n1
not listed: [18]
inactive: all other assays above

CON(C)C(=O)Nc1ccc(Cl)c(Cl)c1
active: [4] 63.4 µM | [5] 50 µM | [10] 48.5 µM | [11] 31.6 µM | [12] 12.5 µM | MYC, MYC (gene 4609) 78.6 µM | [15] 65.3 µM
not listed: [7] | [17]
inactive: all other assays above
